According to PubChem BioAssay AID1159580 (chemical genetic matrix, 2015):
Out of some 5,500 compounds screened, about 2,000 (36%) were called active. Roughly 18% stayed inconclusive and do not appear here. This is one part of the list. Unmarked numbers belong to inactive results. Rule as the data show it: active = normalized growth mostly below about 0.91 (no sharp cut-off); inconclusive = no clear call, values can overlap the other calls; inactive = mostly above about 0.92.

Assay: chemical genetic growth profiling, strain panel (AID 1159580);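 also: tested at 20 µM; growth read once vehicle control cultures reached saturation at 30 °C; 1 = growth at the plate median or of vehicle wells; lower values mean less growth of the strain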
Settings: S. cerevisiae deletion strains, growth OD
[1] = locus YAL013W, strain DEP1, active compounds read low
[2] = locus YBR229C, strain ROT2, active compounds read low
[3] = locus YDL101C, strain DUN1, active compounds read low
[4] = locus YDR150W, strain NUM1, active compounds read low
[5] = locus YEL061C, strain CIN8, active compounds read low
[6] = locus YGR078C, strain PAC10, active compounds read low
[7] = locus YHR030C, strain SLT2, active compounds read low
[8] = locus YHR087W, strain rtc3, active compounds read low
[9] = locus YJL187C, strain SWE1, active compounds read low
[10] = locus YJR043C, strain POL32, active compounds read low
[11] = locus YJR075W, strain HOC1, active compounds read low
[12] = locus YKL190W, strain CNB1, active compounds read low
[13] = locus YLR039C, strain RIC1, active compounds read low
[14] = locus YLR058C, strain SHM2 (second series), active compounds read low
[15] = locus YLR085C, strain ARP6, active compounds read low
[16] = locus YLR262C, strain YPT6, active compounds read low
[17] = locus YML094W, strain GIM5, active compounds read low
[18] = locus YMR219W, strain ESC1, active compounds read low
[19] = locus YMR263W, strain SAP30, active compounds read low
[20] = locus YMR307W, strain GAS1, active compounds read low
[21] = locus YNL153C, strain GIM3, active compounds read low
[22] = locus YNL298W, strain CLA4 (second series), active compounds read low
[23] = locus YNL322C, strain KRE1, active compounds read low
[24] = locus YNR030W, strain Alg12, active compounds read low
[25] = locus YPL055C, strain LGE1, active compounds read low
[26] = locus YPL241C, strain CIN2, active compounds read low
[27] = locus YPR135W, strain CTF4, active compounds read low

With `COc1cccc(NC(=O)NC2Cc3ccccc3C2)c1` the normalized growth [1] was 0.975, the normalized growth [2] was 0.998 and the normalized growth [3] was 0.991. For the same molecule, the normalized growth (locus YDL134C, strain PPH21, active compounds read low) was 0.989, the normalized growth [4] was 0.867 and the normalized growth [5] was 1. The normalized growth [6] was 0.989, the normalized growth [7] was 0.929 and the normalized growth [8] was 1. It also gave a normalized growth [9] of 0.998, a normalized growth [10] of 0.982 and a normalized growth [11] of 0.996. The normalized growth [12] was 0.996, the normalized growth [13] was 0.996 and the normalized growth [14] was 0.992. The normalized growth [15] was 0.952, the normalized growth [16] was 0.96 and the normalized growth [17] was 0.992. For the same molecule, the normalized growth [18] was 0.99, the normalized growth [19] was 0.927 and the normalized growth [20] was 0.999. It also gave a normalized growth [21] of 0.994, a normalized growth [22] of 0.973 and a normalized growth [23] of 1.01. It also gave a normalized growth [24] of 0.978, a normalized growth (locus YOL006C, strain TOP1, active compounds read low) of 0.937 and a normalized growth [25] of 0.883. It also gave a normalized growth [26] of 0.986 and a normalized growth [27] of 0.877.

Work on `Cc1cccc(C(=O)c2ccccc2C(=O)O)c1` yielded a normalized growth [1] of 1.01, a normalized growth [2] of 1.02 and a normalized growth [3] of 1. It also gave a normalized growth [4] of 0.905, a normalized growth [5] of 1.01 and a normalized growth [6] of 0.997. The normalized growth [7] was 1.06, the normalized growth [8] was 1.01 and the normalized growth [9] was 0.998. The normalized growth [10] was 1.02, the normalized growth [11] was 1 and the normalized growth [12] was 0.997. It also gave a normalized growth [13] of 0.986, a normalized growth [14] of 1.01 and a normalized growth [15] of 1.03. For the same molecule, the normalized growth [16] was 0.984, the normalized growth [17] was 1.01 and the normalized growth [18] was 1.01. It also gave a normalized growth [19] of 0.991, a normalized growth (locus YNL128W, strain TEP1, active compounds read low) of 1.01 and a normalized growth [21] of 1.02. The normalized growth [22] was 1.04, the normalized growth [23] was 0.993 and the normalized growth [24] was 1.01. It also gave a normalized growth [25] of 1.02, a normalized growth [26] of 1.01 and a normalized growth [27] of 1.02.

Work on `C/C(=N/NC(=O)c1ccc(C(C)(C)C)cc1)c1ccccc1O` yielded a normalized growth (locus YAR019C, strain CDC15, active compounds read low) of 0.985, a normalized growth (locus YBL105C, strain PKC1, active compounds read low) of 0.979 and a normalized growth (locus YBR135W, strain CKS1, active compounds read low) of 0.969. For the same molecule, the normalized growth (locus YBR136W, strain MEC1, active compounds read low) was 0.979, the normalized growth (locus YBR160W, strain CDC28, active compounds read low) was 0.98 and the normalized growth (locus YDL017W, strain CDC7, active compounds read low) was 0.979. The normalized growth (locus YDL028C, strain MPS1, active compounds read low) was 0.974, the normalized growth [3] was 0.963 and the normalized growth (locus YDL108W, strain KIN28, active compounds read low) was 0.972. It also gave a normalized growth (locus YDL132W, strain cdc53, active compounds read low) of 0.98, a normalized growth (locus YDL214C, strain PRR2, active compounds read low) of 0.976 and a normalized growth (locus YDR052C, strain DBF4, active compounds read low) of 0.979. For the same molecule, the normalized growth (locus YDR054C, strain cdc34, active compounds read low) was 0.978, the normalized growth (locus YDR226W, strain ADK1, active compounds read low) was 0.971 and the normalized growth (locus YDR477W, strain SNF1, active compounds read low) was 0.985. For the same molecule, the normalized growth (locus YER123W, strain YCK3, active compounds read low) was 0.97, the normalized growth (locus YER133W, strain GLC7, active compounds read low) was 0.979 and the normalized growth (locus YFL009W, strain cdc4, active compounds read low) was 0.977. It also gave a normalized growth (locus YFL029C, strain CAK1, active compounds read low) of 0.974, a normalized growth (locus YFR003C, strain YPI1, active compounds read low) of 0.979 and a normalized growth (locus YFR019W, strain FAB1, active compounds read low) of 1.01. For the same molecule, the normalized growth (locus YFR028C, strain CDC14, active compounds read low) was 0.981, the normalized growth (locus YGR040W, strain KSS1, active compounds read low) was 0.994 and the normalized growth (locus YGR052W, strain FMP48, active compounds read low) was 1. For the same molecule, the normalized growth (locus YGR092W, strain DBF2, active compounds read low) was 0.934, the normalized growth [7] was 0.876 and the normalized growth (locus YHR079C, strain IRE1, active compounds read low) was 0.952. It also gave a normalized growth (locus YHR082C, strain KSP1, active compounds read low) of 1.07, a normalized growth (locus YHR205W, strain SCH9, active compounds read low) of 0.995 and a normalized growth (locus YIL147C, strain SLN1, active compounds read low) of 0.976. The normalized growth (locus YJL095W, strain BCK1, active compounds read low) was 0.972, the normalized growth (locus YJL128C, strain PBS2, active compounds read low) was 0.939 and the normalized growth (locus YJL157C, strain FAR1, active compounds read low) was 0.981. The normalized growth (locus YJR016C, strain ILV3, active compounds read low) was 0.987, the normalized growth (locus YJR066W, strain TOR1 (second series), active compounds read low) was 0.969 and the normalized growth (locus YJR066W, strain TOR1, active compounds read low) was 1.05. It also gave a normalized growth (locus YKL048C, strain ELM1, active compounds read low) of 0.985, a normalized growth (locus YKL067W, strain YNK1, active compounds read low) of 0.966 and a normalized growth (locus YKL101W, strain HSL1, active compounds read low) of 0.987. The normalized growth (locus YKL193C, strain SDS22, active compounds read low) was 0.988, the normalized growth (locus YKL203C, strain TOR2, active compounds read low) was 1.01 and the normalized growth (locus YLR113W, strain HOG1, active compounds read low) was 0.779 (active). The normalized growth (locus YLR133W, strain CKI1, active compounds read low) was 0.988, the normalized growth (locus YLR403W, strain SFP1, active compounds read low) was 1 and the normalized growth (locus YML070W, strain DAK1, active compounds read low) was 0.964. For the same molecule, the normalized growth (locus YMR001C, strain CDC5, active compounds read low) was 0.978, the normalized growth (locus YMR205C, strain PFK2 (second series), active compounds read low) was 0.981 and the normalized growth (locus YMR277W, strain FCP1, active compounds read low) was 0.98. The normalized growth (locus YNL006W, strain LST8, active compounds read low) was 0.976, the normalized growth (locus YNL020C, strain ARK1, active compounds read low) was 1.01 and the normalized growth (locus YNL161W, strain CBK1, active compounds read low) was 0.983. It also gave a normalized growth (locus YNL183C, strain NPR1, active compounds read low) of 1.01, a normalized growth (locus YNL207W, strain RIO2, active compounds read low) of 0.969 and a normalized growth (locus YNL222W, strain SSU72, active compounds read low) of 0.976. It also gave a normalized growth (locus YNL307C, strain MCK1 (second series), active compounds read low) of 1.01, a normalized growth (locus YOL078W, strain AVO1, active compounds read low) of 0.986 and a normalized growth (locus YOL136C, strain PFK27, active compounds read low) of 0.977. The normalized growth (locus YOR061W, strain CKA2, active compounds read low) was 0.995, the normalized growth (locus YOR119C, strain RIO1, active compounds read low) was 1.05 and the normalized growth (locus YOR231W, strain MKK1, active compounds read low) was 0.952. It also gave a normalized growth (locus YOR329C, strain SCD5, active compounds read low) of 0.975, a normalized growth (locus YPL031C, strain PHO85, active compounds read low) of 0.979 and a normalized growth (locus YPL153C, strain RAD53, active compounds read low) of 0.981. The normalized growth (locus YPL204W, strain HRR25, active compounds read low) was 0.967, the normalized growth (locus YPL209C, strain IPL1, active compounds read low) was 0.977 and the normalized growth (locus YPL256C, strain CLN2, active compounds read low) was 0.808 (active). For the same molecule, the normalized growth (locus YPR025C, strain CCL1, active compounds read low) was 0.971, the normalized growth (locus YPR106W, strain ISR1, active compounds read low) was 0.986 and the normalized growth (locus YPR111W, strain DBF20, active compounds read low) was 0.972. The normalized growth (strain NNK1, active compounds read low) was 0.966 and the normalized growth (strain TSCII, active compounds read low) was 0.981.

Molecule `COc1cccc(C(=O)NCCN2CCN(c3ccc(Cl)cc3)CC2)c1` has a normalized growth (locus YAL040C, strain CLN3, active compounds read low) of 0.992, a normalized growth [4] of 1.01 and a normalized growth (locus YDR363W, strain ESC2, active compounds read low) of 1.01. The normalized growth (locus YER002W, strain NOP16, active compounds read low) was 1.02, the normalized growth [6] was 1.01 and the normalized growth (locus YGR229C, strain SMI1, active compounds read low) was 1. The normalized growth [20] was 1.01, the normalized growth [21] was 1.01 and the normalized growth (locus YNL175C, strain NOP13, active compounds read low) was 1.03. It also gave a normalized growth (locus YNL197C, strain WHI3, active compounds read low) of 1.01, a normalized growth (locus YNL224C, strain SQS1, active compounds read low) of 1.03 and a normalized growth (locus YOR083W, strain WHI5 (second series), active compounds read low) of 1.03. For the same molecule, the normalized growth [26] was 1.01.
